Screening results (PubChem BioAssay)
G9a inh: inhibitors of human histone lysine methyltransferase G9a. Q96KQ7. G9a H3K9 monomethylation, AlphaScreen, 2 h. Potency, µM (highest dose often 102 µM), usual class: inhibitors. 350,000 compounds, 8.8% hits. AID 504332; note: nearly all actives have a fitted effect of over 75% in size
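Signal arises when biotinylated H3K9 peptide, once monomethylated, bridges streptavidin donor and antibody-captured acceptor beads. Enzyme at 20 nM was preincubated 15 min with test compounds; peptide 500 nM and SAM 20 uM then reacted for 2 h.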
BAZ2B inh: BAZ2B (human) inhibition. Q9UIF8. AlphaScreen BAZ2B-H3K14Ac peptide displacement. Potency, µM (doses to about 114 µM), usual class: inhibitors. 360,000 compounds, 4.4% hits. AID 504333; note: nearly all actives have a fitted effect of over 60% in size
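AlphaScreen luminescence quantifies BAZ2B engagement of H3K14Ac peptide; the protein and biotinylated peptide are both at 50 nM final, buffer PBS pH 7.4 with 0.01% Tween-20, all steps at room temperature.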
CtBP-E1A blk: inhibitors of CtBP/E1A interaction | AlphaScreen GST-E1A/His-CtBP binding, 1536-well; active compounds read low | activity change, % (concentration not given with the values) | 340,000 compounds, 0.49% hits | AID 651724; in the data active = activity change below about -65%; inconclusive = mostly about -30% to -63%
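GST-E1A and His-tagged CtBP (125 nM each as 5X stock) were preincubated with pin-transferred compound for 2 h at 37 °C in the dark, then glutathione donor and nickel acceptor beads were added for 1 h before AlphaScreen reading.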
Six1-Eya2 inh: blocks human Six1 binding to Eya2; Q15475+O00167; AlphaScreen GST-Six1/His-Eya2 binding, biochemical; active compounds read low; activity change, % (no concentration beside the values); 360,000 compounds, 0.56% hits; AID 651725; in the data active = activity change below about -65%; inconclusive = mostly about -30% to -63%
Target sequence (O00167 whole entry, looked up): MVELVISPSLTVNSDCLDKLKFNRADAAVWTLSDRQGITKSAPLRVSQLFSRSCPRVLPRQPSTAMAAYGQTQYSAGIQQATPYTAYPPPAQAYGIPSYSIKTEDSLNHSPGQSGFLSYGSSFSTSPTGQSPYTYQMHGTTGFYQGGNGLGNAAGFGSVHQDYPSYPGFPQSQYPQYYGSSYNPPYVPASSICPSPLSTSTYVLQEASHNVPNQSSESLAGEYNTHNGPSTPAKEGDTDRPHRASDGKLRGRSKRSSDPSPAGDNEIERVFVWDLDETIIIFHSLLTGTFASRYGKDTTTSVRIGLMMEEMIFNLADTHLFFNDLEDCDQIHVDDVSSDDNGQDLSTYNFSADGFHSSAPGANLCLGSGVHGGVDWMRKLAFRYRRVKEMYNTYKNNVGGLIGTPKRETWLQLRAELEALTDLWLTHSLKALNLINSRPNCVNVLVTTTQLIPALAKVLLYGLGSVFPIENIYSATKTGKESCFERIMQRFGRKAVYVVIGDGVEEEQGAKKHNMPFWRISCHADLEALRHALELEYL
Target sequence (Q15475 whole entry, looked up): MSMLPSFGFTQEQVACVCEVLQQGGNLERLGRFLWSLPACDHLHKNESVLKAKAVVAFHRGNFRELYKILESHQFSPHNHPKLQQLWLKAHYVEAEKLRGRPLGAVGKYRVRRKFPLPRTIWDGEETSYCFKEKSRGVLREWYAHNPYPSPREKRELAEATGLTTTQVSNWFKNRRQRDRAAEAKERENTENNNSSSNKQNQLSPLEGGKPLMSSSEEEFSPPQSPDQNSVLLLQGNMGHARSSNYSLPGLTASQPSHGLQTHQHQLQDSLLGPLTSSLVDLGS
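AlphaScreen with GST-Six1 and His-Eya2 (5X mix: 250 nM and 500 nM), glutathione donor and nickel acceptor beads; buffer 50 mM Tris pH 8.0, 300 mM NaCl, 1 mM TCEP; 1 h at 37 C in the dark.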
JMJD2A Tudor inh: blocks the human JMJD2A Tudor domain; 390,000 compounds, 4.4% hits; O75164; Potency, µM (series often up to 114 µM), hits mostly inhibitors; AlphaScreen JMJD2A-Tudor / H3K4me3 peptide binding; AID 504339; note: nearly all actives have a fitted effect of over 50% in size
HP1b chromo inh: HP1-beta chromodomain-methylated histone interaction inhibition; AlphaScreen HP1-beta / biotin-H3K9me3 peptide binding; Potency, µM (titrated, usually from 114 µM), usual class: inhibitors; 390,000 compounds, 0.56% hits; AID 540317; note: nearly all actives have a fitted effect of over 70% in size
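HP1-beta protein (50 nM final) preincubated 30 min at room temperature with biotinylated H3(1-18)K9me3 peptide (50 nM) in PBS pH 7.4, 0.01% Tween-20, then compound added for 30 min. AlphaScreen streptavidin donor/nickel chelate acceptor beads (10 ug/mL final), 30 min dark, luminescence read.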
Each line names hits and unclear results; the compound was inactive in the other large screens. The list is not random: actives were taken first. Their share in the collection is about 10%. Unless noted, calls come from the whole dose curve; as a rule, active = well fitted inhibition curve with a large enough effect; inconclusive = small, poorly fitted or top-dose-only effect; inactive = no such curve, though single readings can be large or run the other way.

O=C(O)COc1ccc(/C=N/NC(=O)c2ccc(-c3csc(Nc4ccc(Cl)cc4)n3)cc2)cc1	BAZ2B inh 4µM, JMJD2A Tudor inh 8.9µM, HP1b chromo inh 20µM
O=C(NC(c1cccnc1)c1ccc2c(c1)OCO2)C1CCN(CCOc2ccc(Cl)cc2Cl)CC1 (stereo unspecified)	none (no result: G9a inh, BAZ2B inh, JMJD2A Tudor inh, HP1b chromo inh)
Cc1cccc(NC(=S)N=Nc2c(O)n(CN3CCOCC3)c3ccccc23)c1C	JMJD2A Tudor inh inconclusive (no result: CtBP-E1A blk)
O=C(CSc1ncccc1-c1nc2ccccc2[nH]1)NCc1ccco1	G9a inh 10µM, BAZ2B inh 56µM, Six1-Eya2 inh inconclusive, JMJD2A Tudor inh 35µM, HP1b chromo inh inconclusive
CCN1CCN(CCOc2ccc(Br)cc2C)CC1	G9a inh 7.9µM, BAZ2B inh 22µM, JMJD2A Tudor inh 18µM, HP1b chromo inh inconclusive
COc1ccc(C(=O)/C=C/c2ccc(N3CCCCC3)c([N+](=O)[O-])c2)cc1	G9a inh 10µM, BAZ2B inh 4µM, JMJD2A Tudor inh 11µM, HP1b chromo inh 25µM
COc1ccc(NC(=O)NCCN2CCc3ccccc3C2)cc1	G9a inh inconclusive, JMJD2A Tudor inh 20µM
CCCCn1c(/C=C/c2ccco2)nc2ccccc21	G9a inh 8.9µM
CCN(c1ccccc1)S(=O)(=O)c1cc2c(cc1C)N(C)CCO2	G9a inh 79.4µM, BAZ2B inh inconclusive, Six1-Eya2 inh inconclusive, JMJD2A Tudor inh inconclusive
Cc1cc(NC(=O)CCCS(=O)(=O)c2nc(-c3cccs3)cc(C(F)(F)F)n2)no1	G9a inh 50.1µM
CCc1ccc(NC(=O)C(=O)NCCc2sc3nc(-c4ccc(OC)cc4)nn3c2C)cc1	none (no result: CtBP-E1A blk, Six1-Eya2 inh)
COc1ccc(CNC(=O)[C@H](CCSC)NC(=O)N2CCn3c2nc2ccccc23)cc1	G9a inh inconclusive, JMJD2A Tudor inh inconclusive
COCCNCCCOc1ccc(C)cc1Br	BAZ2B inh 56µM, JMJD2A Tudor inh 20µM (no result: G9a inh, CtBP-E1A blk)
Cc1cnc(CNC(=O)c2csc([C@@H]3O[C@H](CO)[C@H](O)[C@H](O)[C@H]3O)n2)cn1	none (no result: G9a inh, BAZ2B inh, JMJD2A Tudor inh, HP1b chromo inh)
O=C(Cc1cccc(F)c1)Nc1ccc2c(c1)CCC2	none
CN(C)C(=O)c1cccc(-c2cccc(-c3nc(C(=O)NCc4ccccc4)cc4c3[C@@H](CCO)N(S(=O)C(C)(C)C)C4)c2)c1 (stereo partly specified)	none (no result: G9a inh, BAZ2B inh, JMJD2A Tudor inh, HP1b chromo inh)
N#C/C(=N\Nc1ccccc1)C(N)=S	G9a inh 1.58µM, BAZ2B inh inconclusive, JMJD2A Tudor inh 22.4µM
COc1cccc(N2CC(C(=O)Nc3nnc(SCCC4OCCO4)s3)CC2=O)c1 (stereo unspecified)	G9a inh 28µM
COc1ccc(C(=O)c2ccc(N3CCOCC3)cc2)c(OC)c1	G9a inh 25µM
O=C(NN=C(c1ccccc1)c1ccccn1)c1ccccc1	Six1-Eya2 inh -68, JMJD2A Tudor inh inconclusive (no result: G9a inh, BAZ2B inh)
COc1ccc(CNc2oc(/C=C/c3cccc(OC)c3)nc2C#N)cc1	none (no result: CtBP-E1A blk, Six1-Eya2 inh)
CCCCCCCCN1C(=O)[C@H](CC(=O)NCCC(C)C)C[C@@]2(C(=O)OCC)CCC=C12	none (no result: G9a inh, BAZ2B inh, JMJD2A Tudor inh, HP1b chromo inh)
COc1ccc(NC(=O)Cc2nnc(SCC(=O)c3ccccc3)n2C)cc1	none
COc1ccc(/C=C/C(=O)Nc2nc(C)cc(C)n2)cc1OC	JMJD2A Tudor inh 50µM, HP1b chromo inh inconclusive (no result: G9a inh)
Cc1ccccc1Nc1nnc(SCC(=O)NC(=O)NCc2ccco2)s1	G9a inh 35µM, JMJD2A Tudor inh inconclusive
O=C(C(=O)N1CCN(C(=O)OCc2ccccc2)CC1)c1cccnc1	none (no result: G9a inh, BAZ2B inh, JMJD2A Tudor inh, HP1b chromo inh)
Cc1cn2c(=O)cc(COc3cc(C)c(Cl)c(C)c3)nc2s1	none (no result: CtBP-E1A blk, Six1-Eya2 inh)
CCCOc1cccc(C(=O)Nc2ccc(-c3cc4ccccc4oc3=O)c(C)c2)c1	none (no result: CtBP-E1A blk, Six1-Eya2 inh)
Cc1nc(NC(=O)CN2CCCCC2)sc1C(=O)N(C)C	G9a inh 79.4µM
